Data on 59 molecules can be found in PubChem BioAssay AID651813 (National Center for Advancing Translational Sciences (NCATS), 2012).

Molecules are shown by their SMILES. Several values for one entry are separate records, joined by “and”; a condition that tells them apart may be missing. Equal entries are not always repeated. The campaign covered roughly 2,100 compounds. About 1,100 (52%) were called active. Roughly 27% stayed inconclusive and do not appear here. The call rests on the fitted dose curve; in most records, active means well fitted inhibition curve with a large enough effect; inconclusive means small, poorly fitted or top-dose-only effect; inactive means no such curve, though single readings can be large or run the other way. So high a share suggests a set chosen from earlier hits. Some of the results follow.
Potency means the concentration at half of the fitted maximal effect.

Sequence of DNA dC->dU-editing enzyme APOBEC-3G (Homo sapiens) (Q9HC16 whole entry, looked up): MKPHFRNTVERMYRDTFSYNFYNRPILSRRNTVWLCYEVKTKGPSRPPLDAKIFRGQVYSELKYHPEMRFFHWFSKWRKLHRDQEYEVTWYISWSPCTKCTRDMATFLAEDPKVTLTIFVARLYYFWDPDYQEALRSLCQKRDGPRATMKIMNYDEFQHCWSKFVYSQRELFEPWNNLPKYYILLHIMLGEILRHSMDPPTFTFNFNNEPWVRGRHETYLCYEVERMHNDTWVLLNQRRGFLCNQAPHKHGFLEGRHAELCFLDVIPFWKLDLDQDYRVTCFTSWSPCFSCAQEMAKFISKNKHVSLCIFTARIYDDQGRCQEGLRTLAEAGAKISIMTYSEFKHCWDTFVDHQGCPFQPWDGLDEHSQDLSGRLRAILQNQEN

In this experiment the target is DNA dC->dU-editing enzyme APOBEC-3G (Homo sapiens) (UniProt Q9HC16). Kind of experiment: qHTS for inhibitors of Vif-A3G interactions: Cherry picks counterscreen.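 Further: hits raise yellow fluorescence by blocking Vif-driven A3G-eYFP degradation; nearly all actives have a fitted effect of over 70% in size.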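 On max response: max response given as percent of control signal.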 Conditions: HeLa A3G-eYFP + Vif (tagged APOBEC3G with the HIV-1 protein that degrades it), eYFP fluorescence, 24 h. In short, it runs like this:
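HeLa cells stably expressing A3G-eYFP and Vif were treated for 24 h at 37 deg C with compounds at several concentrations; yellow fluorescence (Ex 488 nm, Em 500-530 nm) read by Acumen Explorer, MG132 as positive control.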
Consider `CC(C)CC(=O)NC(=S)N(Cc1ccccc1)Cc1ccccc1`, for which the max response was -12.5% (inactive). For `COc1cc(C(=O)Nc2nnc(Cc3ccccc3)s2)cc(OC)c1OC`, the Potency was 12.5 µM (active). Same read-out and setting: in the case of `CC(=O)Nc1ccc(CC(=O)NCCC(c2ccccc2)c2ccccc2)cc1` it was 15.8 µM (active). On the same count and under the same terms, with `CC(C)N1CCc2c(sc(NC(=O)c3cc4cc([N+](=O)[O-])ccc4s3)c2C(N)=O)C1` the figure was 23.1 µM (active); with `ClCc1nc2ccccc2n1Cc1ccccc1`, 20.6 µM (active). Regarding `CCCOc1cc(N(CC)CC)ccc1/C=C(/C#N)c1nc2ccc(C)cc2[nH]1`, the max response is 37.6% (inactive). Turning to `O=[N+]([O-])c1cc(-c2nc(-c3ccccc3)no2)ccc1NCc1ccco1`, the Potency is 10.3 µM (active). The same measure, in the same setting: in the case of `COCCNC(=O)C(=O)Nc1ccc2c(c1)N(S(=O)(=O)c1cccs1)CCC2` it was 6.27 µM (active); in that of `CC[N+](C)(C(=O)O)/C(=C\c1ccccc1)c1ccnc2ccccc12` (centres undefined), 16.4 µM (active); in that of `N#CCC(=O)N/N=C/c1ccc(N2N=C(c3ccccc3)CC2c2ccccc2)cc1` (centres undefined), 16.4 µM (active). Still for that read-out and setting: with `COc1ccc(/C=N/NC(=O)c2[nH]nc3c2CCc2ccccc2-3)cc1OC` the figure was 3.96 µM (active). The same measure, in the same setting: in the case of `O=[N+]([O-])c1ccc(Oc2cccc3cccnc23)c([N+](=O)[O-])c1` it was 12.5 µM (active). As to `C=C(C(=O)c1ccccc1)C(C)C(=C)C(=O)c1ccccc1`, the Potency was 8.86 µM (active). Consider `O=[N+]([O-])c1cc(Cl)c2cccnc2c1O`, for which the max response was 30.7% (inactive). Take `CCCCOc1ccc(/C=C/C2=CC(C)(C)NC(=S)N2)cc1OCC`: the max response is -1.97% (inactive). On the same count and under the same terms, with `O=[N+]([O-])c1ccccc1C1Nc2cccc3cccc(c23)N1` the figure was 7.07% (inactive). As for `COc1cc(C2C3=C(COC3=O)Oc3cc4c(cc32)OCO4)ccc1OC(C)=O` (centres undefined), the Potency is 1.77 µM (active).

Consider `COc1cccc(C(=O)Nc2sc3c(c2C#N)CCN(C(C)=O)C3)c1`, for which the Potency is 3.96 µM (active).

With `CC(CC(=O)Nc1ccc2c(c1)c(=O)n(C)n2Cc1ccc(F)cc1)c1ccccc1` (centres undefined), the max response was -26% (inactive). On to `CCOCCCNC(=O)/C(C#N)=C/c1ccc([N+](=O)[O-])o1`, for which the Potency is 23.1 µM (active).

`Cc1ccc(S(=O)(=O)Nc2nc3ccccc3nc2Nc2cccc(S(=O)(=O)N3CCCC3)c2)cc1`: the Potency is 23.1 µM (active). The same measure, in the same setting: with `C/C(=N/Nc1ccc([N+](=O)[O-])cc1)c1c[nH]c2ccccc12` the figure was 18.4 µM (active); with `O=C(Cn1ncc(Cl)c(Cl)c1=O)N1CCN(S(=O)(=O)c2ccc3ccccc3c2)CC1`, 11.2 µM (active). On to `Cn1cc(C2=C(c3ccc(Cl)cc3Cl)C(=O)NC2=O)c2ccccc21`, for which the Potency is 2.06 µM (active) and 8.2 µM (active). The same measure, in the same setting: in the case of `CCN1C(=S)SC(=O)C1=C1C=C(C)N(Cc2ccco2)C(C)=C1` it was 15.8 µM (active); in that of `CN(C)c1ccc(/C=C2\SC(=S)N(Nc3ncc(C(F)(F)F)cc3Cl)C2=O)cc1`, 5.17 µM (active); in that of `COc1cc(C2Nc3ccc4ncccc4c3C3=C2C(=O)CCC3)ccc1O` (centres undefined), 14 µM (active). As to `N#CC1=C(N)Oc2c(sc3ccccc23)C1c1ccco1` (centres undefined), the Potency is 12.5 µM (active). The same measure, in the same setting: in the case of `Cc1ccccc1/C=C\c1nc2ccccc2c(=O)[nH]1` it was 11.2 µM (active); in that of `Cc1ccccc1N1C(=O)c2cccc3c(N(C)CCO)ccc(c23)C1=O`, 4.61 µM (active). Still for that read-out and setting: with `Nc1c(C(=O)N/N=C/c2ccc(F)cc2)oc2nc(-c3ccccc3)cc(-c3ccco3)c12` the figure was 6.27 µM (active). The same measure, in the same setting: with `Cc1ccc(CNC(=O)Cc2ccc(-n3cccc3)cc2)cc1` the figure was 1.98 µM (active). For `CCOC(=O)CSc1nc2c(c(=O)[nH]1)C(C)(CC)Cc1ccccc1-2` (centres undefined), the Potency is 8.2 µM (active). Same read-out and setting: with `O=C(NNC1=Nc2cccc3cccc1c23)c1ccc(Br)cc1` the figure was 23.1 µM (active). Take `O=C1N/C(=N\N=C\c2ccco2)SC1Cc1ccccc1[N+](=O)[O-]` (centres undefined): the max response was -1.06% (inactive). `Nc1ccccc1/C=C/c1ccnc2ccccc12`: the Potency is 16.4 µM (active). Same read-out and setting: with `Cc1[nH]c2ccccc2c1/C=C/c1cc[n+](C)cc1` the figure was 0.994 µM (active); with `CCOc1ccc(N(C)c2ccc(/C=C3/SC(=S)NC3=O)cc2)cc1`, 15.8 µM (active); with `Cc1cccc(N2CCN(Cc3cn(C)nc3-c3ccccc3F)CC2)n1`, 5.59 µM (active). In the case of `COc1ccccc1-c1nnc2sc(-c3cc4ccccc4o3)nn12`, the Potency is 1.98 µM (active). For `CCN1C(=O)/C(=C/c2ccc(N3CCCC3)cc2)NC1=S`, the max response was 47.9% (inactive).

For the molecule `Cc1cc(C)nc(-n2nc(C)cc2NC(=O)c2ccc(F)cc2F)n1`, the max response is -9.45% (inactive). `COc1ccc2cc(-c3nc(Cl)c4c5c(sc4n3)CC(C)CC5)c(=O)oc2c1` (centres undefined): the Potency is 20.6 µM (active). For `COc1ccc(C(=O)C(C)[n+]2ccc(C)c3ccccc32)cc1[N+](=O)[O-]` (centres undefined), the max response was 3.16% (inactive). On to `COc1ccc(N=Cc2c(O)c3ccccc3n2C(C)=O)cc1`, for which the Potency is 14.6 µM (active).

In the case of `FC(F)(F)c1ccccc1NC(=S)NN=C1CCCCCC1`, the max response was 19.2% (inactive). On the same count and under the same terms, with `C/C(=N\Nc1nccnc1Cl)c1ccc(Cl)c(Cl)c1` the figure was -0.872% (inactive); with `c1ccc2c(c1)nc(N1CCOCC1)c1nnnn12`, -18.6% (inactive).

Turning to `Cc1cc2nc3s/c(=C/c4ccc(-c5ccccc5C(=O)O)o4)c(=O)n3c2cc1C`, the Potency was 23.1 µM (active). For the molecule `CN(C)c1ccc(/C=N/NC(=O)c2ccccc2Cl)cc1`, the Potency is 4.98 µM (active). On to `CCSc1nccc(-c2nn(-c3ccc(C)cc3)ccc2=O)n1`, for which the Potency is 3.53 µM (active). Consider `Cn1c(=S)c2[nH]c(SCCN3CCCC3)nc2n(C)c1=O`, for which the max response is 14.3% (inactive). With `Cc1ccc(N=C2NC(=O)CC(C(=O)Nc3ccc4c(c3)OCO4)S2)cc1` (centres undefined), the max response was -13.3% (inactive). Take `N#Cc1cccc(NC(=O)CSc2ccc3c4c(cccc24)C(=O)c2ccccc2-3)c1`: the Potency is 4.61 µM (active).

As to `Cc1noc(C)c1CSc1nc2ccccc2c(=O)n1-c1ccccc1`, the Potency was 4.98 µM (active).

With `CCOC(=O)/C=c1/s/c(=C\c2c(OC)ccc3ccccc23)c(=O)n1CC(=O)NCC1CCCO1` (centres undefined), the Potency was 11.2 µM (active). On the same count and under the same terms, with `CN(C)c1ccc(/C=C/c2ccnc3c(Cl)ccc(Cl)c23)cc1` the figure was 3.26 µM (active); with `Cc1cc(C(=O)N/N=C/c2ccc(C)o2)c2ccccc2n1`, 4.98 µM (active). In the case of `COc1cc(OC)c(/C=C/c2ccc3ccccc3[n+]2C)c(OC)c1`, the Potency is 20.6 µM (active).
